In all, about 290,000 compounds went through this assay and about 150 (0.052%) were called active. Only a selection was taken, and actives are over-represented in it overall. Entries with a potency or affinity are not part of this list. Values without a mark were called inactive.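 Rule for the calls: active = inhibition of at least 50% with at least 30 cells and total cytoplasm GFP at most 10,000,000; inconclusive = under 30 cells or total GFP of 10,000,000 plus; inactive = the rest.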
target: G-protein coupled receptor 35 (Homo sapiens) (UniProt Q9HC97); assay: GPR35 antagonists blocking zaprinast-driven arrestin recruitment, primary screen, imaging, U2OS, beta-arrestin-GFP, zaprinast agonist (AID 2058); conditions: U2OS GPR35 beta-arrestin-GFP translocation imaging, zaprinast antagonism; at 10 µM; hits give high values
Sequence (Q9HC97 whole entry, looked up): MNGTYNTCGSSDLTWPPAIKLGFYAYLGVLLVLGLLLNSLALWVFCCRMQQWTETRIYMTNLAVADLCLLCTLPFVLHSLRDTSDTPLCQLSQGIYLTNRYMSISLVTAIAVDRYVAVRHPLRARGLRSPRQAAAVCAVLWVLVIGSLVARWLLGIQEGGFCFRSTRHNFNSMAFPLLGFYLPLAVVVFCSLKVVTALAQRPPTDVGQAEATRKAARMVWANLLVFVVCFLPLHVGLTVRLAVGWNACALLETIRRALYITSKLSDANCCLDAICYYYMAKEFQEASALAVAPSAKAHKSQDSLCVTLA

SMILES	inhibition
O=C(NCc1ccc2c(c1)OCO2)C1CC(=O)N(CCc2ccc(Cl)cc2)C1 (stereo not given)	-11.7%
COc1ccc(NC(=O)/C(Cl)=C(/Cl)S(=O)Cc2ccccc2Cl)cn1 (stereo not given)	115% (active)
Cc1cccc(N=Cc2[nH]c3ccc(Br)c(Cl)c3c2O)c1	54% (active)
Cc1ccc(C2=NN(S(C)(=O)=O)C(c3ccc4c(c3)OCO4)C2)cc1 (stereo not given)	6.3%
Cn1cc(/C=C/c2cc[n+](C)cc2)c2cc(F)ccc21	29.2%
COC(=O)c1cc(NC(=O)c2ccccc2)c(=O)oc1C	-9.4%
O=C(CCCC(=O)N(c1ccc(F)cc1)C(C(=O)NC1CCCC1)c1ccc(O)cc1)Nc1ccccn1 (stereo not given)	6.8%
COC(=O)c1cnn(-c2ccc(F)cc2F)c1/C=N/NC(N)=S	17.4%
COc1ccc(/C=N/n2cnc3c([nH]c4ccc(C)cc43)c2=O)cc1CN1CCCC1	1.2%
CC[n+]1c(C=C2C=C(C)OC(C)=C2)sc2ccccc21	11.8%
CC(C)N(CCc1ccncc1)C(=S)Nc1ccc(F)c(Cl)c1	4.6%
O=C(CCN1C(=O)/C(=C/c2ccc3c(c2)OCO3)SC1=S)Nc1ccccc1	15.7%
O=C(/C=C/c1ccccc1)NC(NC(=S)Nc1ccc(Cl)cc1Cl)C(Cl)(Cl)Cl (stereo not given)	76.2% (active)
Cc1oc(-c2ccc(Cl)cc2)nc1CS(=O)CC(=O)NCCCN(C)C1CCCCC1 (stereo not given)	-9.6%
COc1ccc(N=C2S/C(=C\c3ccc(OCC(=O)O)cc3)C(=O)N2CCc2c[nH]c3ccccc23)cc1	-10.9%
O=C(CCN1C(=O)/C(=C\C=C\c2ccccc2)SC1=S)Nc1ccc(C(=O)O)cc1	1.6%
COc1cccc(Cn2cccc(NC(=O)NCc3ccccc3)c2=O)c1	-1%
O=C(NCCN1CCOCC1)c1c[nH]c2ccc(S(=O)(=O)N3CCOCC3)cc2c1=O	3%
O=C1c2ccc([N+](=O)[O-])cc2NC(c2ccco2)N1/N=C/c1ccco1 (stereo not given)	-4.6%
COC(=O)c1cc(OC)c(OC)cc1N1C(=O)CCCC1=O	8.7%
CC(C)Cn1c(N)c(C(=O)COC(=O)/C=C/c2cccs2)c(=O)n(C)c1=O	12.1%
CCN1CC=C2C(C#N)=C(N)C(C#N)(C#N)[C@H](c3ccoc3)[C@H]2C1	67.4% (active)
O=C(NCc1ccco1)C(=O)NCC1OCCCN1S(=O)(=O)c1ccc(Cl)cc1 (stereo not given)	-6.3%
CC(=O)NS(=O)(=O)c1ccc(NC(=O)/C=C/c2cn(-c3ccccc3)nc2-c2ccccc2)cc1	-3%

SMILES	inhibition
Cc1ccc(OC(C)C(=O)Nc2ccc(S(=O)(=O)Nc3nccs3)cc2)cc1 (stereo not given)	-8.6%
COc1cc(/C=N/N=C(N)N)ccc1OCc1ccccc1Cl	-8.2%
N=C1/C(=C\c2ccc(-c3cc(Cl)cc(Cl)c3)o2)C(=O)N=C2SC=C(c3ccccc3)N12	-4.5%
Nc1ccc(S(=O)(=O)NC(Cc2ccccc2)C(=O)O)cc1 (stereo not given)	-10.2%
CC(/C=C1\SC(=O)N(CCCC(=O)O)C1=O)=C\c1ccccc1	-14.5%
O=C(Nc1ccccc1F)C1CCCN(S(=O)(=O)c2ccc(-n3cnnn3)cc2)C1 (stereo not given)	7.9%
CC1(C)Cc2ccccc2/C(=C/C(=O)N2CCCCCC2)N1	7.4%
COc1cccc(C2N=C(c3ccccc3C)NO2)c1OC (stereo not given)	13.2%
COc1cccc(NC(=O)NNC(=O)CCc2ccc(O)c(O)c2)c1	11.4%
C/C(=N/NC(=O)CNC(=O)C1COc2ccccc2O1)c1cccc(O)c1 (stereo not given)	0.2%
O=C(c1cc(-c2ccccc2Cl)nc2ccccc12)N1CCOCC1	10.1%
O=C(c1ccsc1)N1CCCC(Nc2ccc(F)c(F)c2)C1 (stereo not given)	0%
Cc1cc(=O)oc2c(C)c3occc3cc12	-1.8%
O=C(Nc1ccc(Cl)c(S(=O)(=O)N2CCOCC2)c1)c1ccccc1-c1ccc(C(F)(F)F)cc1	-5.3%
C=CCN1C=CC(=CC=C(C#N)C#N)C=C1	29.6%
CC(=O)Nc1ccc(S(=O)(=O)NCC2CCC(C(=O)NC(C)c3ccccc3)CC2)cc1 (stereo not given)	-1.8%
COC(=O)CN1C(=O)[C@H]2[C@@H](c3ccc(C)o3)N3C(=O)CN(CC4CC4)C(=O)[C@@]3(Cc3ccccc3)[C@H]2C1=O	5.1%
Cc1ccc2nc(/C(C#N)=C/c3ccc(O)c(O)c3)[nH]c2c1	-1.2%
O=C1CN(C(=O)N[C@@H](Cc2ccccc2)C(=O)N[C@@H](Cc2ccccc2)C(=O)O)c2ccccc2N1	6.4%
Cn1ccc(=Nc2ccc(NC(=O)c3ccc(N=c4ccn(C)c5ccc([N+](=O)[O-])cc45)cc3)cc2)cc1	53.5% (active)
Cc1ccc(/C=C2/SC(=S)N(CCCC(=O)Nc3ccc(O)cc3)C2=O)cc1	36.2%
CCOc1ccc(/C=N/NC(=O)Cc2csc(Nc3cccc(C(F)(F)F)c3)n2)c(OCC)c1	-0.3%
COc1ccc(NC(=O)COC(=O)C2CC(=O)N(c3ccc(C)cc3)C2)cc1 (stereo not given)	-10.1%
COc1ccc(C2Nc3cc(OC)ccc3-n3cccc32)cc1 (stereo not given)	7%

SMILES	inhibition
CC(CCc1ccccc1)NC(=O)CCN1N=C(c2ccccc2)CCC1=O (stereo not given)	-14.8%
CCC(=O)c1c[nH]c(C(=O)NCCc2ccccn2)c1	-8%
O=C(CCCN1C(=O)/C(=C\c2cccs2)SC1=S)Nc1cccc(C(=O)O)c1	0.3%
CCOC(=O)CC1C(=O)NCCN1C1CCCC1 (stereo not given)	9.7%
C[n+]1ccc(/C=C/c2c[nH]c3ccc(F)cc23)cc1	-4.5%
C=CCn1cc(/C=C/c2cc[n+](C)cc2)c2ccccc21	17.1%
CCOc1ccc(CNc2ccc3c(c2)nc(C)n3C)cc1	4.9%
CCCCc1ccc(/C=C2\C(=O)c3ccccc3C(O)=C2C(=O)OCC)cc1	59% (active)
O=C(CSc1nnc(Cn2c(=O)sc3ccccc32)n1-c1ccccc1)NCC1CCCO1 (stereo not given)	15.8%
CCN(c1ccccc1)S(=O)(=O)c1ccc(Cl)c(NC(=O)CSc2n[nH]c(N)n2)c1	0.7%
CC(C)N1CC=C2C(C#N)=C(N)C(C#N)(C#N)C(c3ccccc3)C2C1 (stereo not given)	69% (active)
O=C(COc1ccc(S(=O)(=O)N2CCCC2)cc1Cl)N1CCN(c2ccccc2)CC1	-0.4%
Cc1ccc2oc(C(=O)Nc3ccc(S(=O)(=O)Nc4ncccn4)cc3)c(C)c2c1	18.7%
CCS(=O)(=O)c1ncc(Cl)c(C(=O)Nc2ccc(S(=O)(=O)N3CCC(C)CC3)cc2)n1	27.7%
O=C(Nc1ccc2c(c1)oc1ccccc12)C1CC1	1.2%
COc1cc(/C=C2/SC(=S)N(Cc3ccccc3)C2=O)ccc1O	-5.7%
CCOC(=O)N1CCN(C(=O)C2CCN(S(=O)(=O)c3ccc(OCC)cc3)CC2)CC1	10.5%
Oc1ccc(C2=NN(c3ccccc3)C(c3ccc(F)cc3)C2)cc1 (stereo not given)	78.6% (active)
Cc1[nH]c2ccccc2c1/C=C/c1nc2ccccc2c(=O)[nH]1	-11.7%
CCn1cnc2cc(NCc3ccc(OC)cc3)ccc21	-12.4%
COc1cc(/C=N/O)cc(Cl)c1OC	1.8%
C/C=C(\C)C(=O)NCCN1C2=NC[C@@H](Cc3ccccc3)N2C[C@H]1Cc1ccc(O)cc1	1%
CCC(=O)Nc1nnc(SCC(=O)NCCc2ccc(OC)c(OC)c2)s1	-2.7%
O=Cc1[nH]c2ccccc2c1N(C(=O)CCl)c1ccc([N+](=O)[O-])cc1	80.7% (active)

SMILES	inhibition
O=C(CCCN1C(=O)/C(=C\c2ccccc2)SC1=S)Nc1ccc(O)cc1	23.5%
O=C(N/N=C/c1cccs1)[C@H]1C[C@@H]1c1ccccc1	9.8%
CCOC(=O)CC1C(=O)NCCN1c1nc2c(C)cccn2c(=O)c1/C=C1\SC(=S)N(C(C)CC)C1=O (stereo not given)	55.7% (active)
Cc1ccc(Cn2ncc3c(N4CCN(c5ccc(C)cc5)CC4)ncnc32)cc1	1.6%
Cc1ccc(N/C(N)=N/c2nc(CSc3ccccn3)cc(=O)[nH]2)c(C)c1	2.7%
COC(=O)c1[nH]c2cccc(C)c2c1NC(=O)CN1CCN(C(=O)c2ccco2)CC1	21.8%
COC(=O)c1ccc(Cn2nc(C)c(Br)c2C)cc1	4%
O=C(/C=C\c1ccccc1)NCC(=O)N/N=C/c1ccc(O)cc1O	10.7%
COc1ccc(CC(=O)OCC(=O)NC(=O)NC2CCCCC2)cc1	6.4%
CC(=O)Nc1sc(N/N=C/c2ccc(C)cc2)nc1-c1ccc(C)cc1	-2.6%
CCOc1ccccc1/C=N/NC(=O)c1c(C)nc2ccc(Br)cn12	10.2%
CCOc1ccccc1CNc1nnnn1C	2.8%
Cc1ccc(-c2cccc(C(=O)NCCc3ccccc3)n2)c2ccccc12	-3.7%
COC(=O)c1cnn(-c2ccccc2)c1/C=N/NC(=S)Nc1ccc(Cl)cc1	-10.9%
CCOC(=O)N1CC=C2C(C#N)=C(N)C(C#N)(C#N)[C@H](c3ccsc3)[C@H]2C1	7.2%
CCN1C=CC2=C(C#N)C(N)C(C#N)(C#N)C(c3ccccc3C(F)(F)F)C2C1 (stereo not given)	12.6%
O=Cc1[nH]c2ccccc2c1N(C(=O)CCl)c1ccccc1	-1.1%
O=S(=O)(Nc1ccc(N=Nc2ccccc2)cc1)c1ccccc1	-12.2%
Cc1oc(-c2ccccc2F)nc1CN1CCC(C(=O)NC2CC2)CC1	-1.6%
CC(C)(C=O)C1=CC(=O)c2ccccc2C1=O	78.8% (active)
Cc1ccc(OCC(=O)N2CCN(C(=O)c3ccncc3)CC2)cc1	-6.5%
CCOc1ccccc1/C=N/NC(=O)Cc1csc(Nc2cccc(C(F)(F)F)c2)n1	20%
Cc1cccc(Cc2cnc(N3C(=N)SC(C)C3=O)s2)c1 (stereo not given)	-5.2%
